# PP5 inh = blocks human protein phosphatase 5 activity. P53041. purified PP5c, OMFP substrate fluorescence. inhibition, % at 6.7 µM. 320,000 tested, 0.18% active. AID 1987;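 active = inhibition above the campaign's mean inhibition across all tested compounds plus 3 SD, cut at about 9.5% in these data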;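 note: 0% = DMSO only and 100% = 100 µM cantharidin control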
# Target sequence (P53041 whole entry, looked up): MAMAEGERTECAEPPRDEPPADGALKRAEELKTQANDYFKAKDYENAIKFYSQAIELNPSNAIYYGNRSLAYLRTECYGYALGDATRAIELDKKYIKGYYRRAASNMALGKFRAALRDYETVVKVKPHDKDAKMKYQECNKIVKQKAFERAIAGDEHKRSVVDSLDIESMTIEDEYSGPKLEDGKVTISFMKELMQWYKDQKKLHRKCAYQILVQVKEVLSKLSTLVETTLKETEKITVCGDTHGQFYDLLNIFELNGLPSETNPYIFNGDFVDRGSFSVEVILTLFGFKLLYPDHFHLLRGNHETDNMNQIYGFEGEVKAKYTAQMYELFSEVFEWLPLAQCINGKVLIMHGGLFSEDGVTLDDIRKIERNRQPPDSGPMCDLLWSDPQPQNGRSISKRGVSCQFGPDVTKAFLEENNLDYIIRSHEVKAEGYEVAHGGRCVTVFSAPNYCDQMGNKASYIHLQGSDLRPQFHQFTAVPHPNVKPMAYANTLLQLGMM
# SKKanGAS inh = SKKanGAS growth inhibition; 300,000 tested, 1.3% active; AID 1662; inhibition, % at 7.5 µM; S. pyogenes SKKanGAS, kanamycin growth, BacTiter-Glo, 6 h;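 active = mean replicate score, as percent of positive control median, at least 50; inconclusive = mean below 50 but one replicate at or above 50; inactive = mean and every replicate below 50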;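 note: strain carries kanamycin resistance gene driven by streptokinase promoter and grows in 40 µg/ml kanamycin; loss of luminescence reflects streptokinase promoter inhibition or plain growth inhibition; 0% = median of DMSO wells and 100% = positive control at its reference dose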
# PP1 counter = blocks human PP1-alpha phosphatase, a PP5 counter-screen; P62136; purified PP1alpha, OMFP fluorescence; 320,000 tested, 0.9% active; AID 2235; inhibition, % at 6.7 µM;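 active = inhibition above the mean inhibition of all tested compounds plus 3 SD, computed separately for each screening campaign, cut at about 15% in these data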
# CSC inhib = blocks cancer stem cells; cancer stem cell-like cells viability, luminescence; inhibition, % at 7.5 µM; 300,000 tested, 1.1% active; in the data active = inhibition above about 75%; inconclusive = no clear call, values can overlap the other calls; tested in HMLE shEcad cells
# Beta apoptosis = blocks beta cell apoptosis. protection from apoptosis, % (test concentration not listed). INS-1E cytokine-induced death, ATP luminescence, 48 h; percent of positive-control rescue, neutral wells zero. 300,000 tested, 0.8% active;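 active = Every replicate reaches about 75%, or at least half do and their mean reaches it too, limit read from the data; inconclusive = At least half of replicates reach the limit but their mean does not; inactive = Under half of replicates reach the limit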;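 note: 0% = cytokine-treated negative control wells and 100% = positive control rescue; higher means more ATP so stronger rescue from cytokine killing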
# * marks the source's active call; other numbers are inactive results; ? = inconclusive; . = no result given. In the library only some 3.1% were active in any assay of this set; here they are far more common.
SMILES,PP5 inh,SKKanGAS inh,PP1 counter,CSC inhib,Beta apoptosis
COc1cc(/C=N/Nc2nc(Nc3ccccc3)nc(N3CCCCC3)n2)ccc1OCC(=O)O,-1,44,10,28,16
Cc1ccc(NC(=O)c2ccc([N+](=O)[O-])o2)cc1S(=O)(=O)N1CCOCC1,0,25,-4,2,94*
COc1cc(/C=N/NC(=O)c2cncc(Br)c2)cc([N+](=O)[O-])c1O,4,108*,17*,11,-3
Cc1cc(=O)n2[nH]c(-c3ccsc3-n3c(C)ccc3C)cc2n1,3,3,16*,-11,-6
CC(=O)C(C(c1ccccc1)c1c[nH]c2ccccc12)[N+](=O)[O-] (stereo not given),1,4,1,71,-2
CCCCOC(=O)c1[nH]c2c(c1C)C(=O)CC(c1cc(OC)c(OC)c(OC)c1)C2 (stereo not given),6,6,-5,25,75*
O=C(Nc1ncc(Cc2cccc([N+](=O)[O-])c2)s1)c1ccco1,-1,4,3,97*,1
CCc1nc(NC(C)(C)C)c2cnn(-c3ccccc3)c2n1,6,25,3,95*,-1
CCOC(=O)CCCn1ccc2cc(S(=O)(=O)N3CCCC3)ccc21,1,-2,0,-3,2
CCCCn1c(NC(=O)c2ccco2)c(S(=O)(=O)c2ccc(C)cc2)c2nc3ccccc3nc21,.,21,.,.,.
O=C(/C=C1\NC2(CCCC2)Cc2ccccc21)C(=O)N/N=C/c1ccccc1O,-3,96*,13,.,.
COc1ccc(OC)c(NC(=O)CN(Cc2ccc(F)cc2)C2CCCCC2)c1,2,12,-4,23,100*
COc1ccc(OCC(=O)NCCc2c[nH]c3ccccc23)cc1,-2,-10,-2,16,-3
O=C(N/N=C/c1c(O)ccc2ccccc12)c1ccc(Br)o1,0,106*,11,156*,102*
O=C(N/N=C/c1ccccn1)c1ccc(NC(=O)c2ccccc2Cl)cc1,-1,0,-2,7,.
CN(Cc1ccccc1)C1CCN(Cc2ccccc2[N+](=O)[O-])CC1,0,1,2,30,-4
CCC(C(=O)Nc1cc(Cl)c(OC)cc1OC)c1ccccc1 (stereo not given),1,-3,-2,1,-6
Cc1nnc(SCC(=O)NNC(=O)CC#N)[nH]c1=O,0,-5,-2,0,-2
N#C/C(=C\c1c(F)cccc1Cl)c1nn(-c2ccccc2)c(-n2cccc2)c1C#N,1,9,2,94*,45
Cc1cc(/C=C2\C(=N)N3N=C(S(C)(=O)=O)SC3=NC2=O)c(C)n1Cc1ccccc1,1,54*,-2,.,-2
CCOC(=O)c1ccc(Nc2nc(C)cc(C)n2)cc1,.,3,.,21,2
CC(=O)Nc1ccc(Nc2cc(C)nc3c(-c4ccccc4)c(C)nn23)cc1,6,18,-1,-7,3
O=c1cc(-c2c(F)c(F)c(F)c(F)c2F)oc2c(F)c(F)c(F)c(F)c12,4,9,7,101*,107*
Cc1ccc(NC(=O)C2CCCN2C(=O)OCc2ccccc2)c(O)c1 (stereo not given),1,-9,0,9,-5
CC(=O)N(C)c1ccc(NS(=O)(=O)c2cc(Cl)ccc2Cl)cc1,3,-3,-3,-1,6
SMILES,PP5 inh,SKKanGAS inh,PP1 counter,CSC inhib,Beta apoptosis
CCc1cc(C(=O)Nc2nc(-c3ccccn3)cs2)sc1C,3,.,16*,20,60
COc1cc(C(=O)N/N=C(\C)c2ccccn2)cc(OC)c1OC,-1,-8,0,64,83*
O=C(COC(=O)/C=C/c1cccc(C(F)(F)F)c1)NCCN1C(=O)CSC1=O,1,.,-5,.,-6
COc1ccc(NC(=O)c2cc(-c3ccccc3O)n[nH]2)cc1Cl,.,1,.,-3,1
Cc1cc(C)c2nc(N3CCC(C(=O)N4CCN(C(=O)c5ccco5)CC4)CC3)sc2c1,3,-5,1,.,8
CC1=NN(c2ccccc2)C(=O)/C1=C/C=C/c1ccccc1,2,-1,7,84*,.
Fc1ccc(Cn2cccc2C2=NC(c3ccccc3)CO2)cc1 (stereo not given),3,?,-3,10,4
CCCc1cc2c(=O)c(-c3ccc4c(c3)OCCO4)coc2cc1OC(=O)c1ccco1,2,8,-5,89*,4
CCn1nc(C(=O)Nc2nc(-c3ccccn3)cs2)c2ccccc2c1=O,4,.,1,.,32
O=S(=O)(Nc1cc(C(F)(F)F)ccc1N1CCOCC1)c1ccc2ccccc2c1,5,17,2,52,11
c1ccc(CN2CCC(Nc3nc(-c4ccccc4)nc4ccccc34)CC2)cc1,5,0,7,139*,35
CCOC(=O)c1c(C)[nH]c(C)c1C(=O)COC(=O)/C=C/c1ccc(Cl)cc1,5,-2,0,11,0
CCC(C(=O)N1CCOCC1)n1nc(C)c2sc3ccccc3c2c1=O (stereo not given),-1,-1,-4,-4,-9
O=C(CN1C(=O)C2C3C=CC(C4CC34)C2C1=O)Oc1ccccc1 (stereo not given),1,-1,-4,-11,0
Cc1cccc(-n2cc(-c3ccccc3)c3c(N4CCOCC4)ncnc32)c1,3,16,-2,105*,17
CCOC(=O)N1CCN(c2ncnc3c2[nH]c2ccc(F)cc23)CC1,3,0,1,3,76*
CCOc1ccc(CN(CCC#N)C(=S)NC(=O)c2ccccc2)cc1,1,0,-3,9,19
Cc1cc2oc3cc(NCCC4CCCN4C)ccc3c(=O)c2cc1C (stereo not given),0,1,0,103*,11
CCOC(=O)c1ccc2c(c1)nc(SCC(=O)N1CCOCC1)n2CC,0,0,-2,-8,-5
O=C(NNc1ccccc1)C(=O)NNS(=O)(=O)c1ccc(CCCl)cc1,-1,0,-2,105*,0
COC(=O)C1(C(F)(F)F)C2C=CC(C2)N1S(=O)(=O)c1ccc(C)cc1 (stereo not given),-1,5,-1,.,0
COc1ccc2[nH]c3c(c2c1)CCN1C(=O)N([C@@H](C)C(=O)NCc2ccco2)C(=O)[C@]31C,1,-2,-7,-11,-2
CCn1c(=O)c(C(=O)NNC(=O)Cc2ccccc2)c(O)c2ccccc21,-1,54*,-1,-8,-2
Cc1ccc(Nc2cc(C)nn2-c2nc(C)cc(C)n2)cc1,3,101*,14,16,55
CN1/C(=C\C=C(/C#N)C(=O)Nc2ccc(Cl)cc2)C(C)(C)c2ccccc21,-2,-2,-2,7,5
CCC(=O)NC(=S)NNC(=O)c1ccc(OC)cc1,0,10,-1,20,.
CC(NC(=O)CN(c1cccc(C(F)(F)F)c1)S(=O)(=O)c1ccc(Cl)c([N+](=O)[O-])c1)c1ccccc1 (stereo not given),6,13,12,98*,7
CCOc1ccc(OCC(=O)OC(C)C(=O)NC2CCCC2)cc1 (stereo not given),.,.,.,-16,-2
Cc1c(C(=O)Nc2nc3ccccc3[nH]2)oc2c(Cl)cccc12,1,67*,4,10,38
Cc1ccccc1N1CCN(CCN2C(=O)CC(=C3c4ccccc4-c4ccccc43)C2=O)CC1,4,-1,13,-2,-5

# Screens (PubChem BioAssay)
